We go through 15 molecules from PubChem BioAssay (NCI).

What all share (test): NCI-60 one-dose screen, 48 h (100 = growth as untreated, 0 = no growth, -100 = all killed)
Details in all cases: 10 µM unless noted

The test system of assay [1] is T-47D breast.
The test system of assay [2] is BT-549 breast.
Assay [3] deals with MDA-MB-435 melanoma.
Assay [4] concerns SW-620 colon.
Assay [5] has as its system MCF7 breast.
Assay [6] deals with HCT-116 colon.
Assay [7] deals with HCC-2998 colon.
Assay [8] relates to KM12 colon.

About 83,000 compounds went through this panel and 20% of them were active in at least one assay; those are over-represented in the sample as a whole.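 Cell lines were cultured in 96-well plates, exposed to a single compound concentration, and assessed for percent growth 48 hours later.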 Unmarked numbers belong to inactive results. Calls of active or inactive are those of the source. Rule for the calls: active = growth percent below 10; inactive = the rest.

Turning to `COc1ccc(S(=O)(=O)Oc2ccc(-c3sc4cc(OS(=O)(=O)c5ccc(OC)cc5)ccc4c3C(=O)c3ccc(OCCN4CCCCC4)cc3)cc2)cc1`, the growth in assay [1] is 94.2%; in assay [2] it was 94.1%; in assay [3], 105%; in assay [4], 108%; in assay [5], 91.3%; in assay [6], 98.8%. In addition, the growth is 105% in assay [7] and 99.1% in assay [8].

Consider `CN1CCN(c2ccc(Nc3ncc4[nH]c(=O)n(Cc5ccccc5N)c4n3)cc2)CC1`, for which the growth in assay [1] is 75.3%; in assay [2], 97.8%; in assay [3], 104%; in assay [4], 95.3%; in assay [5], 87.8%; in assay [6], 91.5%. For the same molecule, the growth in assay [7] was 96.4%; in assay [8], 101%.

For the molecule `CCCCCCCC/C=C\CCCCCCCCOc1ccc(CC(=O)NCC[N+]2(C)CCCC2)cc1`, the growth was 77.2% in assay [1]; 73.6% in assay [2]; 77.2% in assay [3]; 54.5% in assay [4]; 57.1% in assay [5]; 53.2% in assay [6]. The growth is 37.2% in assay [7] and 27.5% in assay [8].

For the molecule `O=C1/C(=C/c2ccc(-c3ccc(Cl)cc3)o2)SC(=S)N1CCc1ccc(O)cc1`, the growth was 43.9% in assay [1]; 64.6% in assay [2]; 19.7% in assay [3]; 26.6% in assay [4]; 77.9% in assay [5]; 48.8% in assay [6]. In addition, the growth in assay [7] was 89.6%; in assay [8], 22.9%.

Turning to `Cc1ccc(C2(C)NC(=O)N(CC(=O)Nc3cccc(C)c3)C2=O)cc1` (stereo not given), the growth in assay [1] was 94.4%; in assay [2], 90.9%; in assay [3] it was 108%; in assay [4], 106%; in assay [5], 91.2%; in assay [6], 96.1%. In addition, the growth in assay [7] was 102%; in assay [8], 96.6%.

Turning to `CCOc1ccc(-c2cc(C3(S(=O)(=O)c4ccc(C)cc4)CC=CC3)on2)cc1`, the growth in assay [1] was 64.4%; in assay [2], 94.8%; in assay [3], 95.1%; in assay [4], 89.4%; in assay [5], 95.9%; in assay [6] it was 82.3%. In addition, the growth was 97.1% in assay [7] and 94.4% in assay [8].

As for `CS(=O)(=O)c1cccc(Nc2ncc3cc(-c4ccccc4Cl)ccc3n2)c1`, the growth in assay [1] is 11.1%; in assay [2] it was 10.3%; in assay [3], -28.3% (active); in assay [4] it was 15.7%; in assay [5] it was 21.4%; in assay [6], -5.46% (active). Moreover, the growth is 33.3% in assay [7] and 21.5% in assay [8].

For `CN1CCN(Cc2ccc(NC(=O)c3cncc(C#Cc4cnc(N)c5ccc(C#N)cc45)c3)cc2C(F)(F)F)CC1`, the growth in assay [1] is 10.4%; in assay [2] it was 37.3%; in assay [3], -74.3% (active); in assay [4] it was -41.3% (active); in assay [5] it was -60.8% (active); in assay [6], -65.7% (active). The values for the growth in assay [7] and in assay [8] were 32.6% and -85.1% (active), respectively.

In the case of `CC(=O)CC(=O)c1ccccc1.[Cu+2]`, the growth in assay [1] was 93.2%; in assay [2], 114%; in assay [3], 105%; in assay [4] it was 103%; in assay [5], 75.1%; in assay [6], 97.7%. Further, the growth was 107% in assay [7] and 98.2% in assay [8].

In the case of `CN(C)C(=S)NN=C(c1ccccn1)c1ccccn1`, the growth was 29.6% in assay [1]; 17% in assay [2]; 41.4% in assay [3]; 17.7% in assay [4]; 17.3% in assay [5]; 20.5% in assay [6]. The growth was 40% in assay [7] and 16.7% in assay [8].

Regarding `COc1ccc(S(=O)(=O)N(C)c2oc(-c3ccc(Cl)cc3)nc2C#N)cc1`, the growth is 74.5% in assay [1]; 74.7% in assay [2]; -3.32% (active) in assay [3]; 43.3% in assay [4]; 52.5% in assay [5]; 72% in assay [6]. Also, the results for the growth in assay [7] and in assay [8] were 76.2% and 56.6%, respectively.

As for `CCOC(=O)c1cnc2sc(-c3ccc(OC)cc3)nc2c1Cl`, the growth was 97.2% in assay [1]; 107% in assay [2]; 87.7% in assay [3]; 114% in assay [4]; 88% in assay [5]; 87.8% in assay [6]. Moreover, the growth was 114% in assay [7] and 90.7% in assay [8].

Regarding `Oc1ccc(Cc2ccc(O)c3ncccc23)c2cccnc12`, the growth is -3.14% (active) in assay [1]; 29.4% in assay [2]; 12.6% in assay [3]; 16.7% in assay [4]; 3.18% (active) in assay [5]; 15.2% in assay [6]. The growth in assay [7] is 19.2%; in assay [8], 15.8%.

On to `O=C1c2ccccc2C(=O)c2cc(Cn3c[n+](Cc4ccc5ccccc5c4)c4ccccc43)ccc21`, for which the growth in assay [1] was 41.2%; in assay [2], 47%; in assay [3], 38.4%; in assay [4], 64.4%; in assay [5], 39.9%; in assay [6], 41.2%. Moreover, the growth in assay [7] is 46.2%; in assay [8], 25.5%.

On to `CCCCCCCCNC(=O)[C@@H](N)CSCOC(C)=O`, for which the growth in assay [1] is 96.1%; in assay [2] it was 111%; in assay [3], 19.1%; in assay [4], 84.6%; in assay [5], 108%; in assay [6], 92.7%. The values for the growth in assay [7] and in assay [8] were 101% and 38.1%, respectively.
